Sampled rows, rich in hits. Any-hit rate of the full collection: about 11%.
HCV inh: blocks hepatitis C virus. Potency, µM (series often up to 41.8 µM), usual class: inhibitors. Huh7.5.1 HCVcc-Cre infection, luciferase reporter, 44 h. AID 651820. 340,000 tested, 3.4% active
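Infectious HCV cell culture screen: compound-treated cells (1,000/well, pre-plated 4 h) are infected with HCVcc-Cre at roughly 0.5 moi and grown 44 h. Infection is quantified by luciferase signal after 15 min substrate incubation at room temperature.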
AmpC no deterg: blocks E. coli AmpC beta-lactamase in detergent-free assay | Potency, µM (top dose mostly 57.1 µM), actives largely listed as inhibitors | P00811 | 330,000 tested, 0.52% active | AmpC nitrocefin hydrolysis, absorbance 480 nm, 0.0001% Triton; further: nearly all actives have a fitted effect of over 20% in size
Target sequence (P00811 whole entry, looked up): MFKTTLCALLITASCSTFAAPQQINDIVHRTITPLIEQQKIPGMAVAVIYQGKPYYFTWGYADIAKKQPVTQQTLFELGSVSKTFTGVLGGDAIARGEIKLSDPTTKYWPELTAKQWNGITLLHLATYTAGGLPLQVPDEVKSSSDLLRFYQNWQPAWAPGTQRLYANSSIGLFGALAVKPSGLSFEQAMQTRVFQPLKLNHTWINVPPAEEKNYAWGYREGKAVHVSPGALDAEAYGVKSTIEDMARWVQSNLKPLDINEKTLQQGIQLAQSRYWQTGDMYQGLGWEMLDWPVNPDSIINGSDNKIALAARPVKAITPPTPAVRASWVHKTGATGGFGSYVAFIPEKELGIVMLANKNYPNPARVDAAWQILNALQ
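20 mM phosphate pH 7.0 + 0.01% (detergent screen) or 0.0001% Triton X-100; 5.3 nM AmpC reagent; cpd preinc 15 min RT; nitrocefin (800 uM stock) to start; A480 q20 s × 4 min; Activity was normalised to no-enzyme and no-compound control wells.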
AmpC inh detg: blocks E. coli AmpC beta-lactamase in detergent assay. AmpC hydrolysis of nitrocefin, absorbance 480 nm, 0.01% Triton. AID 485294. P00811. Potency, µM (doses to about 114 µM), usual class: inhibitors. 370,000 tested, 0.041% active; further: nearly all actives have a fitted effect of over 25% in size
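20 mM phosphate pH 7.0 + 0.01% (detergent screen) or 0.0001% Triton X-100; 5.3 nM AmpC reagent; cpd preinc 15 min RT; nitrocefin (800 uM stock) to start; A480 q20 s × 4 min; Activity was normalised to no-enzyme and no-compound control wells.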
Pf growth 96h: P. falciparum growth inhibition at 96 hours; P. falciparum luciferase reporter growth, 96 h; Potency, µM (titrated, usually from 28.7 µM), most hits filed as inhibitors; 320,000 tested, 6.9% active
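Readout is luminescence from an integrated firefly luciferase in P. falciparum. Red cells, 2% hematocrit and 0.05% parasitemia final, were cultured with compound through two parasite generations (96 hours) at 37 C, 5% CO2.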
Pf growth 48h: inhibits P. falciparum growth in the first generation, 48 h. AID 504832. 310,000 tested, 5.9% active. Potency, µM (series often up to 28.7 µM), most hits filed as inhibitors. P. falciparum luciferase growth in erythrocytes, 48 h
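In quantitative HTS format, infected erythrocytes bearing luciferase-reporter parasites were treated for a single generation at 37 C. Luminescence after adding detection reagent served as the growth measure.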
AMA1 RON2 block: inhibitors of Plasmodium falciparum AMA1-RON2 interaction | AID 720542 | AlphaScreen AMA1-biotinylated RON2 peptide binding | Potency, µM (doses to about 58.2 µM), most hits filed as inhibitors | 360,000 tested, 0.2% active; further: nearly all actives have a fitted effect of over 45% in size
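AMA1 (3D7) with his tag at 25 nM final met compounds first, then biotinylated RON2 peptide at 25 nM; detection used donor plus acceptor beads, 10 µg/mL apiece, read by AlphaScreen after 30 min at room temperature.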
Numbers stand for hits; 0 = inactive; ? = inconclusive; - = no result shown; [ ] = remark or other dose. The call rests on the fitted dose curve; in most records, active means well fitted curve in the direction sought with a large enough effect; inconclusive means small, poorly fitted or top-dose-only effect, or another doubt; inactive means no such curve, though single readings can be large; an effect the other way counts as inactive or inconclusive.

SMILES | HCV inh | AmpC no deterg | AmpC inh detg | Pf growth 96h | Pf growth 48h | AMA1 RON2 block
COc1ccc(CNC(=O)c2oc3c(c2C)-c2nn(Cc4ccccc4Cl)cc2CC3)cc1 | - | - | 0 | - | - | -
COc1cccc(-c2cn3c(n2)sc2cc(C(=O)NCc4cccs4)ccc23)c1 | - | - | 0 | - | - | -
Cc1nn(C(C)C(=O)Nc2ccccc2Cl)c(=O)c2nn(-c3ccccc3)c(C)c12 (stereo unspecified) | 0 | 0 | 0 | 12µM | 0 | 0
O=P1(NCCCn2cc[n+](Cc3nc4ccccc4[nH]3)c2)C=C(c2ccccc2)OC(c2ccccc2)=C1 | 0 | 0 | 0 | 2.33µM | 11.7µM | 0
CC1(C)CC2CC(C)(CN2S(=O)(=O)c2ccc(C(=O)Nc3ccc(Cl)c(S(=O)(=O)N4CCOCC4)c3)cc2)C1 (stereo unspecified) | ? | 0 | 0 | ? | 9.28µM | 0
Cc1cccc(N2CCN(C(=O)CS(=O)(=O)c3cccc4nsnc34)CC2)c1C | - | - | 0 | - | - | -
COC(=O)c1c(-c2ccc3ccccc3c2)csc1NC(=O)Cc1ccc(OC)c(OC)c1 | ? | 0 | 0 | 9.3µM | 8.3µM | 0
Cc1ccccc1NC(=O)CN(C)S(=O)(=O)c1ccc2c(c1)n(C)c(=O)c(=O)n2C | 0 | 0 | 0 | 10µM | ? | 0
CCC(Cc1ccccc1)NC(=O)CN(C)S(=O)(=O)c1ccc2c(c1)c(=O)n(C)c(=O)n2C (stereo unspecified) | ? | 0 | 0 | 7.4µM | - | 0
COc1cccc(/C=C2\SC(N)=NC2=O)c1OS(=O)(=O)c1ccccc1 | 0 | 0 | 0 | 0 | 0 | 0
COc1ccc(C(=O)CSc2nc3cccnc3n2C)cc1 | ? | 0 | 0 | 3.7µM | 0 | 0
Cc1ccc(C)c(N2CCN(C(=O)C3CCC(CNS(=O)(=O)c4ccc(Br)s4)CC3)CC2)c1 (stereo unspecified) | - | - | 0 | - | - | -
O=C(Nc1ccccc1)c1ccc(N2CCN(c3ccccc3)CC2)c(S(=O)(=O)N2CCOCC2)c1 | 0 | 0 | ? | 4.15µM | - | 0
Cc1c(NC(=O)c2ccco2)cccc1C(=O)NN1C(=O)c2ccccc2C1=O | 0 | 0 | ? | 15µM | 0 | 0
CCOc1cccc(N(C(=O)CCC(=O)Nc2cc(C)on2)C(C(=O)NC(C)(C)C)c2ccc(OC)cc2)c1 (stereo unspecified) | 0 | 0 | 0 | ? | 3.3µM | 0
CC1(COc2ccc(CC3SC(=O)NC3=O)cc2)CCCCC1 (stereo unspecified) | - | - | - | 0 | 0 | -
CC(CSc1nnnn1-c1ccccc1)Cn1c(N2CCN(C)CC2)nc2c1c(=O)[nH]c(=O)n2C (stereo unspecified) | 0 | 0 | ? | ? | ? | 0
CC1CC2(O)c3no[n+]([O-])c3CCC2N1O (stereo unspecified) | 0 | 0 | ? | 10µM | 0 | 0
CCCn1c(NCc2ccccc2C)nc2ccccc21 | - | - | 0 | - | - | -
COc1ccc(-c2nc3c(C#N)c[nH]n3c2NC2CCCCC2)cc1 | - | - | 0 | - | - | -
CCn1c2ccccc2c2cc(NC(=O)c3cccc([N+](=O)[O-])c3)ccc21 | 2.2µM | 0 | 0 | 0 | ? | 0
Cc1cccc(S(=O)(=O)c2cn(C)c3cc(N4CCN(c5ccc(F)cc5)CC4)c(F)cc3c2=O)c1 | - | - | 0 | - | - | -
CN1c2ccccc2-c2nc(SCC(=O)Nc3ccccc3C(F)(F)F)ncc2S1(=O)=O | - | - | 0 | - | - | -
Cc1ccc(S(=O)(=O)c2cc3c(=O)n4ccccc4nc3n(C3CCCC3)c2=N)cc1 | 5µM | 0 | 0 | 0 | 5.2µM | 0
COC(=O)c1cc2sc(C)cc2n1Cc1nc(-c2ccc(C)cc2)oc1C | - | - | 0 | - | - | -
COc1ccc(C2C(C(=O)Nc3ccccc3)=C(C)Nc3nc(-c4ccccc4)nn32)cc1OC (stereo unspecified) | - | - | 0 | - | - | -
CC(=O)c1cn(CCOc2ccc(F)cc2)c2ccccc12 | 13µM | 0 | ? | ? | ? | 0
COc1cc(Br)c(C(C)NC(=O)c2cccc(Br)c2)cc1OC (stereo unspecified) | ? | 0 | 0 | 1.65µM | 1.85µM | 0
CC(C)(C)C(=O)Nc1ccc(Sc2ccc([N+](=O)[O-])cc2)cc1 | ? | 0 | 0 | 2.3µM | ? | 0

Assay outcomes from PubChem.
